# Screening results deposited in PubChem by National Center for Advancing Translational Sciences (NCATS).
# D2 PAM-1 = positive allosteric modulators of human D2 dopamine receptor | DiscoveRx D2 beta-arrestin cells, luminescence, 90 min; 100% = 57 uM dopamine signal | actives 0.23% (n = 360,000) | AID 624464 | potentiation, % (no concentration beside the values) | P14416; in the data active means potentiation above about 50%; inconclusive means mostly about 30% to 49%
# Target sequence (P14416 whole entry, looked up): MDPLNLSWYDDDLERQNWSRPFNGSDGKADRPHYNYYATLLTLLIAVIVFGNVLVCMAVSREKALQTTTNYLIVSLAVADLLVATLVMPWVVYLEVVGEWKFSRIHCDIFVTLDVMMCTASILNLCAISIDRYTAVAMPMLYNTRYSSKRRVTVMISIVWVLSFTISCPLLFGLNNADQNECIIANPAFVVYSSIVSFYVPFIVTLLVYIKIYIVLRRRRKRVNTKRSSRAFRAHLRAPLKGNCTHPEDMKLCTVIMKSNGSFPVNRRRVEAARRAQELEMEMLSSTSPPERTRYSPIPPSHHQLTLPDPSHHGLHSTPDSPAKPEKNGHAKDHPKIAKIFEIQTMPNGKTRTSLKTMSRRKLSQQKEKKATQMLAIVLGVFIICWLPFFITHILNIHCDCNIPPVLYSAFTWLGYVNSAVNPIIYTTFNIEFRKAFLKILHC
#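 PathHunter beta-arrestin assay in DiscoveRx D2 cells. Compounds were added with an EC20 of dopamine (50 nM final) for 90 min at 37 deg C. Luminescence was read 1 h after detection reagent, with 57 uM dopamine as the EC100 control.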
# D2 PAM-2 = D2 dopamine receptor (human) potentiation; P14416; HEK293 T-REx D2, calcium flux, EC20 dopamine potentiation; potentiation, % at 10 µM; actives 0.34% (n = 340,000);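 active means potentiation over 3 SD above the plate norm, cut at about 30% in these data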; further: 0% is about no effect
#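 Potentiation of an EC20 dopamine calcium response measured kinetically over 180 s, after a preceding 180 s compound-only read flagging agonists. Cells: inducible Hek293 Trex D2 line, 4000/well, cultured overnight at 30 C before dye loading.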
# D2 ag-1 = agonists of human D2 dopamine receptor; AID 485358; actives 0.53% (n = 340,000); activation, % at 2 µM; HEK293 T-REx D2 cells, calcium flux agonist mode; P14416;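 active means activation over 3 SD above normal in the single-dose calcium agonist read, cut at about 30% in these data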; further: 0% is about no effect
#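 HEK293 Trex D2 cells, tetracycline-induced, o/n 30 C 5% CO2; no-wash Ca dye, RT 30–90 min; 10-cycle baseline, 23 nl cpd added, kinetic Ca read 180 s; agonist hits = positive Ca response.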
# D2 ag-2 = agonists of human D2 dopamine receptor (beta-arrestin) | P14416 | DiscoveRx PathHunter D2 beta-arrestin, luminescence, 90 min; 100% = 57 uM dopamine signal | activation, % (no concentration beside the values) | actives 0.084% (n = 360,000) | AID 624465; in the data active means activation above about 40%; inconclusive means between about 15% and that limit
#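 DiscoveRx PathHunter D2 beta-arrestin cells (2,100/well) attached overnight, then compound-stimulated 90 min at 37 C in HBSS/10 mM HEPES/0.1% Tween-20 buffer; beta-galactosidase complementation read by luminescence after 1 h at ambient temperature. Dopamine 57 uM final (EC100) as control.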
# D2 antag = D2 dopamine receptor (human) antagonism; HEK293 TREx D2 cells, calcium flux, dopamine EC80; P14416; actives 2% (n = 340,000); inhibition, % at 10 µM; in the data active means inhibition above about 30%; inactive means below that, where a call was filed; further: 0% is about no effect
#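 Calcium mobilization kinetics were recorded at 1 s intervals in tetracycline-induced HEK293 T-REx D2 cells, first for 180 s after compound addition and then 180 s after EC80 dopamine.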
# Numbers without * were called inactive; ? = inconclusive; nt = no result given. Sampled rows, rich in hits. Any-hit rate of the full collection: about 2.4%.
SMILES,D2 PAM-1,D2 PAM-2,D2 ag-1,D2 ag-2,D2 antag
CCOc1ccc(NS(=O)(=O)c2c(C)nc3sc(C)c(C)n3c2=O)cc1,nt,2,1,nt,nt
Cc1ccc(-n2nc(C(=O)N(C)Cc3ccccc3)c3c4ccccc4n(C)c3c2=O)cc1,nt,29,-2,nt,nt
Cc1cc(NS(=O)(=O)c2ccc(NC(=O)c3ccc([N+](=O)[O-])s3)cc2)nc(C)n1,60*,nt,nt,12,nt
O=S(=O)(Cc1ccc(Cl)cc1)c1ccccc1-c1nnc(-c2ccccc2)o1,10,8,1,1,55*
Cc1ccc(C)c(NC(=O)CN2C(=O)NC(CCc3ccccc3)C2=O)c1 (centres undefined),-6,nt,nt,-6,nt
CCOc1ccccc1NC(=O)CSc1ncc2c(n1)-c1ccccc1N(CC)S2(=O)=O,nt,1,0,nt,nt
CCOc1ccc(C(=O)c2cn(CC(=O)Nc3ccc(F)cc3)c3cc4c(cc3c2=O)OCO4)cc1,nt,5,nt,nt,nt
O=C(Nc1ccc2c(c1)OCO2)c1cc(C2CCCCN2S(=O)(=O)Cc2ccccc2)on1 (centres undefined),-8,nt,nt,2,nt
Cc1ccccc1NC(=O)NC1CCS(=O)(=O)C1 (centres undefined),4,2,0,-1,-7
CCCCOc1ccc(C(=O)Oc2cc(C)[nH]c(=O)c2[N+](=O)[O-])cc1,-1,-2,0,-6,77*
C[C@H](CO)N1C[C@H](C)[C@H](CN(C)Cc2ccc(Oc3ccccc3)cc2)Oc2cc(Br)ccc2S1(=O)=O,-12,nt,nt,3,nt
CNC[C@@H]1OCc2ccccc2-c2c(n(C)c3ccccc23)C(=O)N([C@H](C)CO)C[C@H]1C,9,nt,nt,-4,nt
Cc1ccc(OC(=O)COc2ccccc2C)cc1,2,7,-1,-1,-15
CS(=O)(=O)N1CCc2cc(C(=O)NCc3ccccc3)ccc21,nt,-7,0,nt,nt
CCOc1cc(C(=O)O/N=C(\N)c2ccccn2)cc(OCC)c1OCC,72*,12,1,?,1
Cc1ccc(-n2c(=O)c3ccc(C(=O)NCc4ccccc4Cl)cc3n(Cc3cccc(F)c3)c2=O)cc1,nt,-5,0,nt,nt
Cc1cccc(OCCN2CCOCC2)c1C,-1,-12,24,-1,41*
CCOC(=O)/C(=C\C=C1/Sc2cc(OCC)c(OCC)cc2N1CC)C(C)=O,-9,-11,100*,0,65*
COc1cc(C2=Nc3ccc(Br)cc3C(c3ccccc3)N2CC(=O)NN)cc(OC)c1OC (centres undefined),-22,-15,1,-5,86*
CC(C)=CCN1CCN(CCC2=C(C)CCCC2(C)C)CC1CCO (centres undefined),-5,-17,0,-3,61*
COc1cc(Cl)c(C)cc1NC(=O)CC1SC(N2CCOCC2)=NC1=O (centres undefined),-4,-23,-1,0,99*
COc1ccccc1CCC(=O)OCC(=O)Nc1cc(S(=O)(=O)N2CCOCC2)ccc1C,-23,-6,2,-3,33*
O=C(N[C@H](CO)[C@H](O)c1ccc([N+](=O)[O-])cc1)C(Cl)Cl,-9,nt,nt,-5,nt
Cc1noc(C)c1S(=O)(=O)NC(=O)C1(C)CCN1C(=O)CC(c1ccccc1)c1ccccc1 (centres undefined),-4,nt,nt,6,nt
CCOC(=O)c1cccc(NC(=O)c2ccc3nc(Cc4ccccc4)oc3c2)c1,nt,12,1,nt,nt
SMILES,D2 PAM-1,D2 PAM-2,D2 ag-1,D2 ag-2,D2 antag
Cc1cccc2cc(CN(Cc3cccs3)C3(c4nnnn4C4CCCC4)CCCC3)c(=O)[nH]c12,-5,7,1,-2,77*
CCOc1ccc(NC(=O)CN2CCN(c3ccc(F)cc3)CC2)cc1S(=O)(=O)N1CCCC1,-45,nt,nt,-3,nt
Cc1cccc(C)c1OCC(=O)N/N=C/c1cc2c(cc1[N+](=O)[O-])OCO2,1,-8,-3,0,30*
COc1ccccc1CN1CC(C(=O)NCc2cccc(Cl)c2)CCC1=O (centres undefined),-6,-10,0,-3,36*
CCOc1ccccc1NC(=O)CSc1nnnn1-c1ccc(C(=O)OC)cc1,-7,8,-1,-1,50*
CC(C)(C)c1ccc(OCc2nc(-c3ccccn3)no2)c(Br)c1,-21,7,0,0,38*
COCC(=O)Nc1ncc(S(=O)(=O)c2ccc([N+](=O)[O-])cc2)s1,?,-3,0,?,3
